# From ChEMBL document CHEMBL1961873, “Compounds: GSK PKIS; Assays: Nanosyn kinase panel” (2012)
# Experiments:
# [1] = target: CDK3/Cyclin E (Homo sapiens) (UniProt P24864+Q00526); details: at 1 µM;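 also: each figure is a mean percent inhibition of the CDK3/cyclin E complex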
# [2] = target: Cyclin-dependent kinase 4 (Homo sapiens) (UniProt P11802); details: at 0.1 µM
# [3] = target: Cyclin-dependent kinase 4 (Homo sapiens) (UniProt P11802); details: at 1 µM
# [4] = target: Cyclin-dependent kinase 5 (Homo sapiens) (UniProt Q00535); details: at 0.1 µM
# [5] = target: Cyclin-dependent kinase 5 (Homo sapiens) (UniProt Q00535); details: at 1 µM
# [6] = target: Cyclin-dependent kinase 6 (Homo sapiens) (UniProt Q00534); details: at 0.1 µM
# [7] = target: Cyclin-dependent kinase 6 (Homo sapiens) (UniProt Q00534); details: at 1 µM
# [8] = target: Dual specificity protein kinase CLK2 (Homo sapiens) (UniProt P49760); details: at 0.1 µM
# [9] = target: Dual specificity protein kinase CLK2 (Homo sapiens) (UniProt P49760); details: at 1 µM
# [10] = target: Dual specificity protein kinase CLK3 (Homo sapiens) (UniProt P49761); details: at 0.1 µM
# [11] = target: Dual specificity protein kinase CLK3 (Homo sapiens) (UniProt P49761); details: at 1 µM
# [12] = target: Dual specificity tyrosine-phosphorylation-regulated kinase 1A (Homo sapiens) (UniProt Q13627); details: at 0.1 µM
# [13] = target: Dual specificity tyrosine-phosphorylation-regulated kinase 1A (Homo sapiens) (UniProt Q13627); details: at 1 µM
# [14] = target: Dual specificity tyrosine-phosphorylation-regulated kinase 1B (Homo sapiens) (UniProt Q9Y463); details: at 0.1 µM
# [15] = target: Dual specificity tyrosine-phosphorylation-regulated kinase 1B (Homo sapiens) (UniProt Q9Y463); details: at 1 µM
# [16] = target: T1, Dual specificity tyrosine-phosphorylation-regulated kinase 2 (Homo sapiens) (UniProt Q92630); details: at 0.1 µM
# T1 sequence (whole entry): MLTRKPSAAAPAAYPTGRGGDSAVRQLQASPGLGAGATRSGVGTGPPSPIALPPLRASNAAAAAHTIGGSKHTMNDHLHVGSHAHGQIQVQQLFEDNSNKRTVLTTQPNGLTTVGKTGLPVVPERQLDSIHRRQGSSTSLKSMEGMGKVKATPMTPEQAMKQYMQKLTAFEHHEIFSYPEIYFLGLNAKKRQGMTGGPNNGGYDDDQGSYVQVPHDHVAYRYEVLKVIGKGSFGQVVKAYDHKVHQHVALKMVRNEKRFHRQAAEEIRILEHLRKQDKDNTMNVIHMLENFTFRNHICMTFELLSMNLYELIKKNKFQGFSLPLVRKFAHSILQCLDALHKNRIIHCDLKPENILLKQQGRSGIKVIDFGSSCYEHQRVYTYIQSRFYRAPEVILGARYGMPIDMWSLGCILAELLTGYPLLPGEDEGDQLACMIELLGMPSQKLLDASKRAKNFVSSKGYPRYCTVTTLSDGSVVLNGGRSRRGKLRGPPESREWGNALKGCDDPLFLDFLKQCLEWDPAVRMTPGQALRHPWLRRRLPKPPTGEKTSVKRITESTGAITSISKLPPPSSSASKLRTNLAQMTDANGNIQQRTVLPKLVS
# [17] = target: T1, Dual specificity tyrosine-phosphorylation-regulated kinase 2 (Homo sapiens); details: at 1 µM
# [18] = target: Glycogen synthase kinase-3 alpha (Homo sapiens) (UniProt P49840); details: at 0.1 µM
# [19] = target: Glycogen synthase kinase-3 alpha (Homo sapiens) (UniProt P49840); details: at 1 µM
# [20] = target: Glycogen synthase kinase-3 beta (Homo sapiens) (UniProt P49841); details: at 0.1 µM;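 also: values are mean percent inhibition of GSK3B activity, from the GSK Published Kinase Inhibitor Set (PKIS) screening dataset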
# Glycogen synthase kinase-3 beta (Homo sapiens), sequence (P49841 whole entry, looked up): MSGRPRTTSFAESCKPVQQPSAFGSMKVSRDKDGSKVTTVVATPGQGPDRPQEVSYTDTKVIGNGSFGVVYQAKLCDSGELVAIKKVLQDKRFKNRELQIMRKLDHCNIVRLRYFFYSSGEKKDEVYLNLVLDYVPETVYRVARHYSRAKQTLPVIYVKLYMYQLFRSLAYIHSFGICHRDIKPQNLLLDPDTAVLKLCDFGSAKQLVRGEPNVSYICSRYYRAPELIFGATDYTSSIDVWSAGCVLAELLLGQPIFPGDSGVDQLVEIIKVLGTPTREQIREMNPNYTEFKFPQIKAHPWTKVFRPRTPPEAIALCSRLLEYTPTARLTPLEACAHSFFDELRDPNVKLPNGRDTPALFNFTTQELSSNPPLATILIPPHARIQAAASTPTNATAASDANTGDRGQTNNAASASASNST
# Cyclin-dependent kinase 4 (Homo sapiens), sequence (P11802 whole entry): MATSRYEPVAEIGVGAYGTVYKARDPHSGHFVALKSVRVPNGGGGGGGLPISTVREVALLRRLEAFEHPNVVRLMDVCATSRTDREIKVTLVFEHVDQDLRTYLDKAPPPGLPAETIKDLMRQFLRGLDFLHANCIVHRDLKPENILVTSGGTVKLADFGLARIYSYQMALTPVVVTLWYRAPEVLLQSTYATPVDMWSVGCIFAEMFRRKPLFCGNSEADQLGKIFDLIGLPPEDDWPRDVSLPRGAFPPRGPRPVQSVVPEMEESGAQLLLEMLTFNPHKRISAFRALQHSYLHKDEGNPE
# Dual specificity protein kinase CLK2 (Homo sapiens), sequence (P49760 whole entry, looked up): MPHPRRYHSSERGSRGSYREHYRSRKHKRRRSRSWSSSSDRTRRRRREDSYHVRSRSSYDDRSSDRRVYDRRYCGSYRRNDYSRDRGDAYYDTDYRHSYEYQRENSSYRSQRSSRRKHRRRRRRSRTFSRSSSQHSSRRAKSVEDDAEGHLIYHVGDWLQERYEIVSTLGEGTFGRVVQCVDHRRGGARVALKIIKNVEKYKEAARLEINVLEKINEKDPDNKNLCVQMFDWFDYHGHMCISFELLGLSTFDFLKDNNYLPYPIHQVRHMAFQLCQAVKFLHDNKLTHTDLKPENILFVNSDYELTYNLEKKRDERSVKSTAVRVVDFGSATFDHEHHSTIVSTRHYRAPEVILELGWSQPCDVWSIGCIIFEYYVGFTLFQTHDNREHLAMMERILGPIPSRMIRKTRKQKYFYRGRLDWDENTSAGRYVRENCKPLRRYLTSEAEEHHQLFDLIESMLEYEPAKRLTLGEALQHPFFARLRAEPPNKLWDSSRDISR
# Glycogen synthase kinase-3 alpha (Homo sapiens), sequence (P49840 2-483 limits assumed): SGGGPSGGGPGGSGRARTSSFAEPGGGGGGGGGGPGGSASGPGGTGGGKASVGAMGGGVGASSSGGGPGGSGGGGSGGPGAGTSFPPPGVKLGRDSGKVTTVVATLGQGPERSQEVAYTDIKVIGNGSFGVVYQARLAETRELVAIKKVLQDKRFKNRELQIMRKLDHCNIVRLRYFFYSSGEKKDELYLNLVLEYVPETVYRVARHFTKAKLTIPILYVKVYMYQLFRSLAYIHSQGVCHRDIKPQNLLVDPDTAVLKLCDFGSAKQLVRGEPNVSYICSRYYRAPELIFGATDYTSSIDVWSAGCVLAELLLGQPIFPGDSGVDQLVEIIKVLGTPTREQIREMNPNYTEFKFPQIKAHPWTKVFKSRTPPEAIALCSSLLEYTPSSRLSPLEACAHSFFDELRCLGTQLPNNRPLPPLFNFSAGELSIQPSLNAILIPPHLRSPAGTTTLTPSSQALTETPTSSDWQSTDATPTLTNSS
# Dual specificity tyrosine-phosphorylation-regulated kinase 1B (Homo sapiens), sequence (Q9Y463 whole entry, looked up): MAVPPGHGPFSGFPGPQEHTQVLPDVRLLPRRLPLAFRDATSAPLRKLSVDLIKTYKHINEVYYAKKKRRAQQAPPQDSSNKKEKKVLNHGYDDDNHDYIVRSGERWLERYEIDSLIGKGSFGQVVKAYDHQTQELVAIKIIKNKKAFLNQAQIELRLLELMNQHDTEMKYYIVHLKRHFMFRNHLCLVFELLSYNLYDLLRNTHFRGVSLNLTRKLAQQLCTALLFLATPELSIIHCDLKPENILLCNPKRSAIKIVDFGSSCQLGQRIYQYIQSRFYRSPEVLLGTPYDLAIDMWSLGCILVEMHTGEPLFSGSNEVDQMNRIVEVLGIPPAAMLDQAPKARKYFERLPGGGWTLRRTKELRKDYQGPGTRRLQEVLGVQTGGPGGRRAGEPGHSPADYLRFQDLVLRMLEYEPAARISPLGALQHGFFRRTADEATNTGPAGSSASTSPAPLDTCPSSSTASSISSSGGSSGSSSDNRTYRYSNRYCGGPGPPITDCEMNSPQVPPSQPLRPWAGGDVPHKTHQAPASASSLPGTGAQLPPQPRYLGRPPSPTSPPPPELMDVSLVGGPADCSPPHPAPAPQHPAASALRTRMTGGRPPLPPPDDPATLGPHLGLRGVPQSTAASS
# Dual specificity protein kinase CLK3 (Homo sapiens), sequence (P49761 whole entry, looked up): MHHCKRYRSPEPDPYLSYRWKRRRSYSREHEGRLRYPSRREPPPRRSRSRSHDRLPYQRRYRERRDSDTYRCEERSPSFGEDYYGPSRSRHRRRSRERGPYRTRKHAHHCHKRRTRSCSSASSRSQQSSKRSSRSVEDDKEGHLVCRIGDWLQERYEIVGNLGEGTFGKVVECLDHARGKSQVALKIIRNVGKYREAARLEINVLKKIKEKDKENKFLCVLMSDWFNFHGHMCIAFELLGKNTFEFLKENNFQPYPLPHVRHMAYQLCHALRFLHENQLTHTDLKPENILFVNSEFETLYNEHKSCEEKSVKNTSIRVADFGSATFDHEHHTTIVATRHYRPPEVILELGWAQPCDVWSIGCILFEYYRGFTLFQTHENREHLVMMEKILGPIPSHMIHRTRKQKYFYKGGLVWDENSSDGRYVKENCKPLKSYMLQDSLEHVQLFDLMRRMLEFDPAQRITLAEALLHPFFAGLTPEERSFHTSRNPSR
# Cyclin-dependent kinase 5 (Homo sapiens), sequence (Q00535 whole entry, looked up): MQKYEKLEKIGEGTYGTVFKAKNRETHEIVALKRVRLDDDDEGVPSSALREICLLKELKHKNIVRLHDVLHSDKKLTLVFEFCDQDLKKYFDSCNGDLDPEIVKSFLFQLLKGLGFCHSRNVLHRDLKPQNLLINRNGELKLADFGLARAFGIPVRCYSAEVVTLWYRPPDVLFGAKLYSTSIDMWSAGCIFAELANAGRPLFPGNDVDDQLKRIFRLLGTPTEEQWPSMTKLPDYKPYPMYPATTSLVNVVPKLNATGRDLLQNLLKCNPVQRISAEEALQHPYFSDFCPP
# CDK3/Cyclin E (Homo sapiens), sequence (P24864 whole entry, looked up): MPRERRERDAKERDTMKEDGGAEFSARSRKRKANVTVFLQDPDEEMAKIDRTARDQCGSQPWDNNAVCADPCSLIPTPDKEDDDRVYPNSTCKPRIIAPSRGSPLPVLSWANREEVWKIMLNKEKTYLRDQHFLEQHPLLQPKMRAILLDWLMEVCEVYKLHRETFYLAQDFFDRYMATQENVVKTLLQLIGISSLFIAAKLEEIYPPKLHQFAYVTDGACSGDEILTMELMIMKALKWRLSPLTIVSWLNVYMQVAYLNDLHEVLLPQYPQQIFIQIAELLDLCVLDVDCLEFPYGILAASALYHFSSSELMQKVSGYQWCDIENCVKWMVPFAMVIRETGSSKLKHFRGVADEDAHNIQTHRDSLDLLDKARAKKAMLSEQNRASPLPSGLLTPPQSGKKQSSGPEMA
# CDK3/Cyclin E (Homo sapiens), sequence (Q00526 whole entry, looked up): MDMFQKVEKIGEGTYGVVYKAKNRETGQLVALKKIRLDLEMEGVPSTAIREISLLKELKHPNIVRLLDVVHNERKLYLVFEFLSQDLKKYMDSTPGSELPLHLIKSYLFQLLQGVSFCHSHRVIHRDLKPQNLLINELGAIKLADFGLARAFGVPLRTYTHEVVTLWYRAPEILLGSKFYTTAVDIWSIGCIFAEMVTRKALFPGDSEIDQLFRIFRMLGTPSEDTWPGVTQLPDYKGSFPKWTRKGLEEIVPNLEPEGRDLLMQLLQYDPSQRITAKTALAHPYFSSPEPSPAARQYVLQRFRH
# Cyclin-dependent kinase 6 (Homo sapiens), sequence (Q00534 whole entry): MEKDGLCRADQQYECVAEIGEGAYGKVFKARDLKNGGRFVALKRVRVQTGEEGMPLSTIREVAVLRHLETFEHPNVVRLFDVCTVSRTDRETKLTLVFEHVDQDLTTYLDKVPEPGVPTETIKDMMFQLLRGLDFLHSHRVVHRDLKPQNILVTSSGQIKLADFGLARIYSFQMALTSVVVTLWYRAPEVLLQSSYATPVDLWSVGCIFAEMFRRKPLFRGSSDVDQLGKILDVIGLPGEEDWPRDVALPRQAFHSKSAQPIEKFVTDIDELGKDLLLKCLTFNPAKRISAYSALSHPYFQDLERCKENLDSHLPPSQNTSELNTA
SMILES,inhibition [1] [%],inhibition [2] [%],inhibition [3] [%],inhibition [4] [%],inhibition [5] [%],inhibition [6] [%],inhibition [7] [%],inhibition [8] [%],inhibition [9] [%],inhibition [10] [%],inhibition [11] [%],inhibition [12] [%],inhibition [13] [%],inhibition [14] [%],inhibition [15] [%],inhibition [16] [%],inhibition [17] [%],inhibition [18] [%],inhibition [19] [%],inhibition [20] [%]
CCn1c(-c2nonc2N)nc2cnc(Oc3cccc(NC(=O)c4ccc(OCCN5CCOCC5)cc4)c3)cc21,-2.11,3.32,2.38,-0.26,0.42,-1.58,-0.79,-0.98,-0.12,0.57,1.22,0.91,4.24,0.06,0.86,3.68,5.39,13.9,56.5,10.2
NCc1ccc(-c2nc(-c3ccc(Cl)c(O)c3)c(-c3ccncc3)[nH]2)cc1,-2.19,1.89,3.19,1.65,3.47,-3.35,1.53,2.01,0.72,0.63,3.14,3.51,3.85,4.36,3.42,0.33,0.81,4.59,32.5,16.9
O=C(Nc1n[nH]c2nc(-c3ccco3)c(Br)cc12)C1CC1,2.69,2.78,8.19,0.87,3.63,-1.81,12.9,1.95,2.79,0.97,2.72,1.71,4.33,0.48,3.25,3.03,4.31,36.9,80.6,–
c1cnn2ncc(-c3ccnc(Nc4ccc5c(c4)OCCO5)n3)c2c1,85.6,51.9,85.7,57.4,90.4,46.5,85,90.1,97.6,12.6,52,79.6,87.6,80.6,88.9,10.7,50.8,75.6,92.5,74.4
CCn1c(-c2nonc2N)nc2cncc(C(=O)N3CC[C@H](N)C3)c21,-2.13,2.98,2.35,0.46,0.69,-1.51,4.8,5.07,21.6,1.31,1.82,12.7,49.4,7.9,44.4,15,59.5,3.29,19.3,2.36
CCn1c(-c2nonc2N)nc2c(C#CC(C)(C)O)nc(OC[C@@H](N)c3ccccc3)cc21,0.99,-0.22,0.8,0.35,0.49,-0.27,-0.99,0.81,2.4,-0.31,0.8,-0.38,5.33,1.06,4.19,-1.52,-0.54,37.4,78.5,32.1
O=C1Nc2ccc(C(=O)c3ccco3)cc2C1=Cc1cc(Cl)c(O)c(Cl)c1,-0.28,3.32,7.07,1.97,6.39,3.35,7.37,64.6,95.7,22.3,63.8,40.5,78.3,47.4,81.5,3.34,13.4,24.5,70.1,31.1
CC1=C(C(=O)Nc2ccc3[nH]ncc3c2)C(c2ccc(Cl)c(Cl)c2)CC(=O)N1 (stereo unspecified),0.2,0.92,-0.63,-0.73,-0.62,2.47,0.05,0.09,4.18,0.34,2.49,-0.12,3.73,0.77,3.21,1.35,2.88,0.15,4.5,-0.24
CCn1c(-c2nonc2N)nc2c(C#CC(C)(C)O)nc(CN3CCCC3)cc21,-0.95,1.6,2.5,1.06,2.14,-8.94,0.66,-0.92,1.46,-1.6,0.53,1.08,2.47,0.74,2.39,-1.68,0.64,5.1,21.6,4.97
NC(=O)c1ccc(-c2nc(-c3ccccn3)c(-c3ccc4c(c3)OCO4)[nH]2)cc1,-1.06,1.33,1.94,0.55,0.87,1,-1.82,1.23,1.07,-1.49,1.76,1.47,3.08,-0.77,0.83,1.43,1.31,2.47,3.92,1.88
O=C1NC(=O)C(c2cccc(Cl)c2)=C1Nc1ccc(O)c(Cl)c1,6.94,2.23,13.9,1.36,7.25,-3.15,12.6,4.59,26.1,-0.5,5.01,2.08,17.3,1.51,8.29,1,0.69,–,–,–
COc1ccccc1Nc1ncc(-c2ccccc2)o1,-1.14,0.89,2.21,0.04,1.68,-0.22,-0.99,0.98,0.86,1.23,0.51,2.5,3.38,-1.91,-1.3,4.18,3.04,2.25,3.92,2.57
[O-][S+]1CCN(Cc2ccc(-c3ccc4ncnc(Nc5ccc(OCc6ccccc6)c(F)c5)c4c3)o2)CC1,-0.37,1.78,2.34,0.47,0.42,-2.8,-0.74,1.05,0.69,0.9,11.2,2.61,2.98,1.09,1.08,1.63,3.4,0.27,2.88,-0.3
